This note sets out measurements from PubChem BioAssay AID1259309 (ICCB-Longwood Screening Facility, Harvard Medical School, 2017).

Structures are written as SMILES. Values joined by “and” are separate entries in the source; they are usually repeats but may differ in a detail not shown here. Equal values may be shown once. About 1,800 (0.55%) of roughly 330,000 compounds were called active. The sample as a whole holds a higher share of actives than the screen did. Values without a mark were called inactive. Cut-off read from the data, not from the text of the source: active = growth inhibition above about 68%; inactive = the rest.

The nature of this test: growth inhibition of ugtP-null S. aureus, primary screen, RN4220 ugtP deletion, OD600 (AID 1259309).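 Note: plate controls were untreated wells for no effect and antibiotic for full effect.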 The following applies: 16 h, stronger effect = higher value.
For the compound `COc1cc(C=NNC(=O)CC#N)ccc1Oc1nc(Cl)ncc1F`, the growth inhibition was -1.11%.
In the case of `CCN1/C(=C/c2ccc3ccc(C)cc3[n+]2CC)Sc2ccccc21`, the growth inhibition was 100% (active).
Regarding `COc1ccc(S(=O)(=O)Nc2cccc3c2OC(CN(C)Cc2ccc(Cl)c(Cl)c2)C(C)CN(C(C)CO)C3=O)cc1` (stereo unspecified), the growth inhibition was 11.2%.
Then `COc1cccc(C2C3=C(N=c4sc(=Cc5cccc(O)c5)c(=O)n42)c2ccccc2CC3)c1OC` (stereo unspecified), with -7.58%; and `Cc1c(CCOC(=O)CC23CC4CC(CC(C)(C4)C2)C3)sc[n+]1Cc1ccc([N+](=O)[O-])cc1`, with 101% (active) and 100% (active); and `Oc1ccccc1C=NNc1nccnc1Cl`, with 0.00308%.
For the compound `CCOC(=O)c1ccc(NC(=O)c2nc[nH]c2C(=O)NC(Cc2ccccc2)C(=O)OC(C)(C)C)cc1` (stereo unspecified), the growth inhibition is -22.8%.
Then `CCN(CC)Cc1c(C(=O)NN=Cc2ccncc2)nnn1-c1nonc1N`, with 4.89%; and `COc1ccc(CNC(=O)CCN2C(=O)c3ccccc3C2=O)cc1`, with 0.235%.
Then `COc1ccc2c(c1)OC(O)(C(F)(F)C(F)F)CC2=O` (stereo unspecified), with 99.4% (active); and `Oc1ccccc1C1=NN(c2ccccc2)C(c2ccccc2)C1` (stereo unspecified), with 99.6% (active); and `CCOc1cc(C=NNC(=O)c2nnn(-c3nonc3N)c2C)ccc1OCc1cccc(F)c1`, with -21.1%.
Turning to `O=C(Cn1nc2ccccc2n1)NN=Cc1cc(Cl)cc([N+](=O)[O-])c1O`, the growth inhibition is 2.61%.
With `Cc1nn(-c2ccccc2)c(Cl)c1C=NO`, the growth inhibition was -0.481%.
Consider `OCc1ccc(-c2ccccc2)c(-c2ccccc2)c1`, for which the growth inhibition was 89.2% (active).
In the case of `CC1CN(C(C)CO)C(=O)Cc2cc(NC(=O)CCC(F)(F)F)ccc2OC1CN(C)S(=O)(=O)c1ccc(Cl)cc1` (stereo unspecified), the growth inhibition was 4.94%.
As to `CC(=NNc1cccc(C(=O)O)c1)c1cc2ccccc2o1`, the growth inhibition is 5.08%.
To `CCc1ccc(NC(=O)c2ccc(Cn3cc([N+](=O)[O-])cn3)cc2)cc1` belongs 5.62%; to `O=C(Nc1ccc2ccccc2c1)Nc1ccc2snnc2c1`, 94.2% (active); to `C[C@]12CCC3c4ccc(O)cc4CCC3C1CCC2OC(=O)CCC(=O)O` (stereo partly specified), 1.18%.
Regarding `Fc1ccc(-c2ccc(C=Nn3cnnc3)o2)cc1`, the growth inhibition is 3.75%.
On to `C=C(C)C(=O)Nc1cccc(C2=NOC3(C2)CC(C(N)=O)N(C(=O)c2ccccc2)C3)c1` (stereo unspecified), for which the growth inhibition was 0.731%.
Then `CC1CN(C(=S)Nc2ccccc2F)CC(C)O1` (stereo unspecified), with 2.47%; and `C/C(C=NNc1nc(C)cc(=O)[nH]1)=C\c1ccccc1`, with -4.37%.
On to `Cc1nnc(SCc2cc(=O)[nH]c(N3CCN(Cc4ccccc4)CC3)n2)s1`, for which the growth inhibition is 0.849%.
For `CN1CCN(C(=O)COc2ccc(C(C)(C)C)cc2Br)CC1`, the growth inhibition is -4.55%.
Consider `CSc1sccc1C=NNC(=O)c1ccncc1`, for which the growth inhibition was -0.193%.
For the compound `CC(CC(=O)Nc1ccccn1)=NNC(=O)C(=O)Nc1cccc(C)c1`, the growth inhibition was 3.99%.
Take `CC(C)=CCc1ccc(O)c(=O)cc1C(C)C`: the growth inhibition is -4.82%.
As to `O=C(CNC(=O)c1ccco1)NN=Cc1ccc(O)cc1O`, the growth inhibition was 4.74%.
For `Cc1ccccc1C(=O)ON=C(N)c1ccncc1`, the growth inhibition was 6.35%.
Then `N#CC(=NNc1ccc(Cl)cc1)C(=O)c1ccccc1`, with 99.4% (active); and `COc1ccc(C(=O)Nc2cccc(/C=C(/CCC(=O)O)c3nc4ccccc4s3)c2)cc1`, with -2.4%.
Turning to `N#CC(=C(O)CCl)c1nnc2n1CCCCC2`, the growth inhibition is 4.05%.
Consider `COc1ccc(CC(=O)NCC(=O)NN=Cc2ccc(C)o2)cc1`, for which the growth inhibition is 8.44%.
Then `COc1ccc(CS(=O)/C(Cl)=C(/Cl)C(=O)Nc2ccc(OC)nc2)cc1` (stereo unspecified), with 15.9%.
With `C=CCn1c(N=Cc2ccc(OC)cc2)nc2ccccc21`, the growth inhibition was 7.61%.
As for `COc1ccc(Cl)cc1NC(=O)CN(C)C(=O)CCCc1c[nH]c2ccccc12`, the growth inhibition is 98.4% (active).
Consider `CCOc1ccc(-c2nnc3ccc(SC)nn23)cc1`, for which the growth inhibition is 0.868%.
In the case of `O=C(Nc1nnc(-c2ccco2)o1)c1ccc(S(=O)(=O)N2CCOCC2)cc1`, the growth inhibition is 11.9%.
On to `Cc1ccc(C(=O)NCCN2C3=NCC(Cc4ccc(O)cc4)N3CC2Cc2ccc(O)cc2)cc1Br` (stereo unspecified), for which the growth inhibition is -5.82%.
Regarding `CC1(C)c2[nH]c3ccccc3c2CC2C(=O)N(Cc3ccccc3F)C(=O)N21` (stereo unspecified), the growth inhibition is 2.24% and -4.9%.
Turning to `COc1ccc(Cl)cc1C(=O)NNC(=S)NC(=O)/C=C/c1ccco1`, the growth inhibition was -0.168%.
Regarding `COc1ccc(-c2cc(C3CCN(c4ncccc4[N+](=O)[O-])CC3)[nH]n2)cc1`, the growth inhibition is 100% (active).
Regarding `CCOC(=O)N=C(NC(=O)Nc1ccc(C(=O)OCC)cc1)OC`, the growth inhibition is 0.614%.
As to `CC(=NN=C1SC(CC(=O)O)C(=O)N1c1ccccc1)c1ccc(C)cc1` (stereo unspecified), the growth inhibition is 7.85%.
Turning to `O=C(O)CC1(CC(=O)Nc2cccc(C(F)(F)F)c2)CCCC1`, the growth inhibition is -0.923%.
As for `COc1cccc(-c2cnc(OC(C)(C)C)nc2OC(C)(C)C)c1`, the growth inhibition is 99.2% (active).
To `CCOc1ccc(N2C(=O)CC(S/C(N)=N/N=Cc3cccs3)C2=O)cc1` (stereo unspecified) belongs 4.39%.
Then `CCOc1ccccc1C=NNC(=O)c1nnn(-c2nonc2N)c1CN1CCCCCC1`, with 2.59%; and `COc1ccccc1C(=O)Nc1ccccc1C(=O)Nc1ccccc1`, with 6.78%; and `COc1ccc(-c2nnc(NC(=O)CS(=O)(=O)c3ccc(Cl)cc3)o2)c(OC)c1`, with 46.4%.
Take `OCCNc1nc(Nc2ccc(Cl)c(Cl)c2)nc2ccccc12`: the growth inhibition is -40.3%.
For the compound `NC(=O)C1CCN(C(=O)COc2cccc3cccnc23)CC1`, the growth inhibition was -13.3%.
As to `COc1cc(OC)c(S(=O)(=O)Nc2ccccc2C(=O)O)cc1S(=O)(=O)Nc1ccccc1C(=O)O`, the growth inhibition is 7.58%.
Turning to `Cc1cccc(CCN2C(Nc3ccccc3)=NCC2CC(C)C)c1` (stereo unspecified), the growth inhibition was 2.11%.
As to `COc1ccc(/C=C/C(=O)c2cc(Br)ccc(=O)c2O)cc1`, the growth inhibition was 95.4% (active).
Consider `O=C(O)C(c1ccccc1)N1C(=O)/C(=C\c2ccc(-c3cccc(Cl)c3)o2)SC1=S` (stereo unspecified), for which the growth inhibition was 95.7% (active).
As to `COC(=O)C1=C(C(=O)OC)C2N(C)c3ccccc3[C@@]23CC(CO)N(C(=O)c2cccs2)C3=N1` (stereo partly specified), the growth inhibition is 3.42%.
Then `COC(=O)CC1c2cc(C(F)(F)F)ccc2S(=O)(=O)N1Cc1ccccc1OC` (stereo unspecified), with 4.2%.
With `CCN(CC(=O)Nc1ccc(OC)cc1)C(=O)CSCc1ccc(C)cc1`, the growth inhibition is 3.82%.
On to `O=C(C=Cc1ccccc1Cl)Nc1ccncc1`, for which the growth inhibition was -22.9%.
Regarding `CON=Cc1cc(C(=O)c2ccc(Cl)cc2Cl)cn1C`, the growth inhibition was -4.32%.
On to `Cc1cccc(NC(=S)Nc2ccc(Cl)c(Cl)c2)c1`, for which the growth inhibition was 98.9% (active).
As for `O=S(=O)(C=Cc1ccccc1)N1CCN(c2nc(-c3cccnc3)nc3ccccc23)CC1`, the growth inhibition is -1.02%.
Consider `CCOC(=O)C1=C(c2ccc(OC)cc2)C(=O)c2ccccc2C1=O`, for which the growth inhibition is 98.1% (active).
`CC(C)c1ccc2c(c1)c(SC(C)(C)C)c(CC(C)(C)C(=O)O)n2Cc1ccc(Cl)cc1`: the growth inhibition was 101% (active).
In the case of `CCCC1CCCCC=CCCCC(=O)OCCN1C(=O)OC(C)(C)C` (stereo unspecified), the growth inhibition is -29.8% and -2.83%.
Consider `Cc1ccc(-c2nnnn2C2CC(=NNC(N)=S)C3OCC2O3)cc1` (stereo unspecified), for which the growth inhibition is 3.57%.
Take `Nc1scc[n+]1Cc1cccc2cccnc12`: the growth inhibition is 3.29%.
On to `c1ccc2c(C[n+]3csc4ccccc43)cccc2c1`, for which the growth inhibition was 95.1% (active).
With `COc1ccc2c(c1)C(=O)CC(c1ccccc1)O2` (stereo unspecified), the growth inhibition was 6.73%.
For `CCc1nnc(NN=Cc2c(Cl)cccc2Cl)n1N`, the growth inhibition is -4.51%.
With `CCCC12CN3CCN(CC(C3)C1=NNC(=O)Nc1ccccc1)C2`, the growth inhibition is 1.17%.
With `O=C(NC(=S)Nc1cccc2c(O)cccc12)c1cccc(Br)c1`, the growth inhibition is 99.6% (active).
Then `COc1ccc(OC)c(C=NNC(=O)c2ccc(-c3ccccc3)cc2)c1`, with 1.81%.
Then `Cc1nnc(SCC(=O)NC2CCCC2)s1`, with -2.03%.
Take `CCCCN1C(=N)N(C(C)CN2CCCC2CN2C(N)=NCC2Cc2ccccc2)CC1C(C)CC` (stereo unspecified): the growth inhibition was 2.45%.
Consider `CC(=NNC(=O)c1ccc(F)cc1)c1ccccn1`, for which the growth inhibition is -8.87%.
Turning to `NC1=NCC(Cc2ccc(O)cc2)N1CCc1cccc(F)c1` (stereo unspecified), the growth inhibition was 4.31% and -0.973%.
To `Cc1cc(C=NNC(=O)c2ccccn2)c(C)n1-c1cccc([N+](=O)[O-])c1` belongs 6.51%; to `CCCc1cc(-c2nc(-c3ccc(C)cc3)cs2)ccn1`, 16.9%; to `CC(C)(C)OC(=O)C1=C(CO)CS[C@@H]2[C@H](NC(=O)Cc3ccccc3)C(=O)N12`, 101% (active).
For `CCOC(=O)c1c(NC(=O)Cn2nc(C(F)(F)F)cc2C)sc2c1CCC2`, the growth inhibition is 2.33%.
As to `O=C(CON=Cc1c(Cl)cccc1Cl)NNC(=O)c1cccc(Cl)c1`, the growth inhibition is 2.89%.
In the case of `Cc1ccc(NCC(=O)NN=Cc2ccc([N+](=O)[O-])o2)cc1`, the growth inhibition is 26.7%.
For `CC=C(C)C(=O)Nc1cccc(C2=NOC3(C2)CC(C(N)=O)N(C(=O)c2ccc(OC)cc2)C3)c1` (stereo unspecified), the growth inhibition is 0.227%.
With `Cc1c(O)ccc(C(Cc2ccc3ccccc3n2)=NN)c1O`, the growth inhibition is 7.02%.
As to `Cn1c(=O)[nH]c(=O)c2c1nc(N1CCCCC1)n2CC=NNc1ccc(C(=O)O)cc1`, the growth inhibition is 10.4%.
As to `CCC1CCCCN1C(=O)NC(CCSC)C(=O)OC` (stereo unspecified), the growth inhibition is 7.53%.
For `COC(=O)C1=C(C(=O)OC)C2N(C)c3ccccc3[C@@]23CC(C(=O)OC)N(C(C)=O)C3=N1` (stereo partly specified), the growth inhibition is 3.76%.
